Six molecules from PubChem BioAssay (NCATS) can be followed below.

Test [1] concerns the target Peroxisome proliferator-activated receptor gamma (Homo sapiens) (UniProt P37231). Nature of the test: qHTS assay for small molecule agonists of peroxisome proliferator-activated receptor gamma signaling (AID 588536; active = well fitted curve in the direction sought with a large enough effect in the signal ratio, with a control signal flat, not every such curve was filed as active; the % refers to the signal ratio;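 note: 0% = DMSO basal wells and 100% = rosiglitazone at 2 µM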). In outline: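 GeneBLAzer PPAR-gamma-UAS-bla HEK293 cells in 1% charcoal/dextran-treated FBS medium were treated 16 h at 37 C with compounds. Beta-lactamase activity was read by CCF4 ratio (460/530 nm). Response was normalized to 2 uM rosiglitazone (100%) and DMSO, then Hill-fitted for EC50 and efficacy.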
In general terms: Quantitative high-throughput screening tests each substance at several concentrations.

Test [2] has the same target. Description: qHTS assay for small molecule antagonists of peroxisome proliferator-activated receptor gamma signaling (AID 588537; active = well fitted inhibition curve with a large enough effect in the signal ratio, with a control signal flat, not every such curve was filed as active; the % refers to the signal ratio;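 note: reporter cells co-stimulated with 50 nM rosiglitazone agonist during compound treatment; % of control where 0% means no effect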). In outline: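 Step one: plate 3000 HEK293 UAS-bla cells per well in medium with 1% stripped serum and hold 6-6.5 h at 37 C. Step two: add compound and 50 nM agonist for 16 h. Step three: CCF4 loading, fluorescence read.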
In test [3] the target is Vitamin D3 receptor (Homo sapiens) (UniProt P11473). Description: qHTS assay for small molecule antagonists of vitamin D receptor signaling (AID 588541; calls by dose curve;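 note: receptor activated by calcitriol during compound treatment; series mostly up to about 77 µM; % is set by controls: 0 for no effect and ±100 for the full control effect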). In outline:
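VDR-UAS-bla HEK293T cells in 2% charcoal-stripped FBS were stimulated with 1-alpha,25-dihydroxyvitamin D3 (3 nM final) plus compound for 16 h at 37 C. The beta-lactamase CCF4 readout was normalized to 50 nM agonist and DMSO, and Hill fits gave IC50.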

Test [4] shares this target. Nature of the test: qHTS assay for small molecule agonists of vitamin D receptor signaling (AID 588543; calls by dose curve;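 note: 0% = DMSO basal and 100% = reference agonist control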). In short, it runs like this: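 Agonist-mode beta-lactamase reporter: HEK293T VDR-UAS-bla cells in charcoal-stripped 2% FBS, compound series 16 h 37 C, CCF4 2 h RT. EC50 from Hill fit, scaled against DMSO and 50 nM calcitriol control.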
The nature of test [5]: qHTS assay for small molecule agonists of retinoid X receptor alpha signaling (AID 588544; calls by dose curve;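 for activation: 0% = DMSO basal wells and 100% = reference agonist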). As to conditions: HEK293T RXRa-UAS-bla, beta-lactamase reporter, 18 h; 530 nm emission.
Test [6] has as its target Retinoic acid receptor RXR-alpha (Homo sapiens) (UniProt P19793). The test is described as above.
Test [7] has as its target Thyroid hormone receptor beta (Homo sapiens) (UniProt P10828). Description: qHTS assay for small molecule agonists of thyroid hormone receptor beta signaling (AID 588545; calls by dose curve;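 note: 0% = DMSO only and 100% = 10 nM T3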). In short, it runs like this: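 Stimulation of a TR-driven beta-lactamase reporter was quantified in GripTite HEK 293 cells. Compound series ran for 18 hrs; curves were normalized to T3 and DMSO controls and fitted to yield EC50.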

The nature of test [8]: qHTS assay for small molecule antagonists of retinoid X receptor alpha signaling (AID 588546; active = well fitted inhibition curve with a large enough effect in the signal ratio, with a control signal flat, not every such curve was filed as active; the % refers to the signal ratio;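 note: cells stimulated with 9-cis-retinoic acid as agonist; % is set by controls: 0 for no effect and ±100 for the full control effect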). To be noted: HEK293T RXRa-UAS-bla, beta-lactamase ratio, antagonist mode; measured here: W530 green channel, cytotoxicity proxy. In short, it runs like this: (§1)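 Beta-lactamase reporter inhibition, read as CCF4 fluorescence ratio (ex 405, em 460/530 nm) after 2 h at RT. HEK293T UAS-bla cells, 2500/well, were stimulated with 9-cis-RA at 500 or 100 nM final alongside test compound for 18 h at 37 C.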

A short description of test [9]: qHTS assay for small molecule activators of the p53 signaling pathway (AID 651743; active = well fitted activation curve with a large enough effect in the signal ratio, not every such curve was filed as active; the % refers to the signal ratio; note: series mostly up to about 92 µM; % of control where 0% means no effect). To be noted: HCT-116 p53RE-bla, beta-lactamase FRET ratio, 16 h; activation: stronger effect = higher value. In short, it runs like this: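 HCT-116 p53RE-bla, 4,000 cells/well; 5 h settle; cpd/DMSO 16 h, 37 C; LiveBLAzer B/G 2 h RT; fluorescence intensity.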
A short description of test [10]: qHTS assay for small molecule activators of the nuclear factor-kappa B (NF-kB) signaling pathway (AID 651749; active = well fitted activation curve with a large enough effect in the signal ratio; the % refers to the signal ratio; note: series mostly up to about 77 µM; % of control where 0% means no effect). To be noted: NF-kB-bla ME-180 cells, beta-lactamase FRET ratio, 16 h; activation: stronger effect = higher value. In outline: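 Incubation lasted 16 hr at 37C in 5% CO2 after 23 nL compound addition to ME-180 NF-kB-bla cells. Activation appears as beta-lactamase-mediated FRET loss.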

Test [11] can be described thus: qHTS assay for environmental chemicals that activate the Aryl hydrocarbon Receptor (AhR) signaling pathway (AID 651777). Note: % of control where 0% means no effect; nearly all actives have a fitted effect of over 15% in size. To be noted: 1A2-DRE human hepatoma cells, luciferase, 24 h; activation: stronger effect = higher value. In short, it runs like this:
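Induction of CYP1A2 transcription through AhR is detected by luciferase in 1A2-DRE hepatoma cells. Compounds or DMSO act for 24 hr at 37 C before a 30 min One-Glo step at room temperature.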

For test [12], the target named is Peroxisome proliferator-activated receptor alpha (Homo sapiens) (UniProt Q07869). Description: qHTS assay for small molecule agonists of the peroxisome proliferator-activated receptor alpha (PPARalpha) signaling pathway (AID 651778). Note: % of control where 0% means no effect. To be noted: PathHunter PPARalpha complementation, chemiluminescence, 6 h; max response: stronger effect = higher value. In short, it runs like this: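 Enzyme-fragment complementation assay in which ligand-bound PPARalpha translocates and forms an active enzyme that generates chemiluminescence. Cells were plated overnight, exposed to compound for 6 hr at 37 C, and then given detection reagent for 60 min at room temperature.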

The nature of test [13]: qHTS assay for small molecule agonists of the antioxidant response element (ARE) signaling pathway measured by Nrf2-dependant transcriptional activity - cell viability counter screen (AID 720653; active = well fitted curve in the direction sought with a large enough effect in the repeat runs; an effect the other way counts as inactive or inconclusive; note: % is set by controls: 0 for no effect and ±100 for the full control effect). As to conditions: ARE-bla HepG2 viability, CellTiter-Glo ATP luminescence, 16 h; max response: stronger effect = lower value. In short, it runs like this: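 ARE-bla HepG2 cells treated with compounds for 16 h at 37C; this counter screen measures viability as intracellular ATP by CellTiter-Glo luminescence after 30 min at room temperature.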

A short description of test [14]: qHTS assay for cell viability of HEK293 cells (AID 743288). Note: % is set by controls: 0 for no effect and ±100 for the full control effect; nearly all actives have a fitted effect of over 50% in size. To be noted: ATP luminescence (CellTiter-Glo), 18 h; max response: stronger effect = lower value. In short, it runs like this:
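Total intracellular ATP, measured with a luciferase-coupled reagent, indicates the number of viable HEK293 cells. Exposure to test chemicals lasts 18 h at 37 C in 1,536-well format at 2,000 cells/well.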

Test [15] is described as follows: qHTS assay for cell viability of the p53RE-bla HCT-116 cell line (AID 743292). Note: % is set by controls: 0 for no effect and ±100 for the full control effect; nearly all actives have a fitted effect of over 55% in size. In outline: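 In this qHTS counter-screen, metabolically competent p53RE-bla HCT-116 cells were counted via their ATP content. Compounds were applied for 16 h at 37 C and luciferase-coupled luminescence was measured.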
A short description of test [16]: qHTS assay for small molecule antagonists of peroxisome proliferator-activated receptor delta signaling (AID 588535).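 Note: cells co-treated with a PPAR-delta agonist as stimulator during compound exposure.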 To be noted: HEK293T PPARd-UAS-bla, beta-lactamase FRET ratio, 18 h; 460 nm channel. In short, it runs like this: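 Cells were seeded at 4000 per well in assay medium containing 2% charcoal/dextran FBS and held 5 hrs at 37 C. Compounds were then added for 18 hrs. CCF4 substrate was applied for 2 hrs at room temperature before fluorescence reading.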

In test [17] the target is Retinoic acid receptor RXR-alpha (Homo sapiens) (UniProt P19793). Nature of the test: qHTS assay for small molecule antagonists of retinoid X receptor alpha signaling (AID 588546).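 Note: cells stimulated with 9-cis-retinoic acid as agonist; % is set by controls: 0 for no effect and ±100 for the full control effect.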 To be noted: HEK293T RXRa-UAS-bla, beta-lactamase ratio, antagonist mode. In short, it runs like this: as §1
Test [18] is described as follows: qHTS assay for small molecule agonists of the antioxidant response element (ARE) signaling pathway measured by Nrf2-dependant transcriptional activity (AID 720636; active = well fitted curve in the direction sought with a large enough effect in the repeat runs; an effect the other way counts as inactive or inconclusive;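 note: HepG2 cells with an ARE-driven luciferase reporter; % of control where 0% means no effect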). In outline: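 We exposed ARE-luc HepG2 cells, seeded in assay medium with 1% dialyzed FBS and allowed 6 hr to adhere, to test compounds overnight (16 hr, 37 C) before measuring luciferase with ONE-Glo.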

Test [19] concerns the target Nuclear receptor subfamily 1 group I member 2 (Rattus norvegicus) (UniProt Q9R1A7). Description: qHTS assay for small molecule activators of the rat pregnane X receptor (rPXR) signaling pathway (AID 651751; call rule not given here; note: 0% is about no effect). As to conditions: rPXR reporter cells, luciferase (One-Glo), 24 h.
Test [20] is described as follows: qHTS assay for small molecule activators of the human pregnane X receptor (PXR) signaling pathway (AID 720659; call rule not given here; note: 0% is about no effect).

Several values for one entry are separate records, joined by “and”; a condition that tells them apart may be missing. Equal values may be shown once. Records with an inconclusive call do not appear. Activity calls are given as the source filed them. Unless noted, calls come from the whole dose curve; as a rule, active = well fitted curve in the direction sought with a large enough effect; inconclusive = small, poorly fitted or top-dose-only effect, or another doubt; inactive = no such curve, though single readings can be large; an effect the other way counts as inactive or inconclusive.

Chain of Retinoic acid receptor RXR-alpha (Homo sapiens) (P19793 whole entry, looked up): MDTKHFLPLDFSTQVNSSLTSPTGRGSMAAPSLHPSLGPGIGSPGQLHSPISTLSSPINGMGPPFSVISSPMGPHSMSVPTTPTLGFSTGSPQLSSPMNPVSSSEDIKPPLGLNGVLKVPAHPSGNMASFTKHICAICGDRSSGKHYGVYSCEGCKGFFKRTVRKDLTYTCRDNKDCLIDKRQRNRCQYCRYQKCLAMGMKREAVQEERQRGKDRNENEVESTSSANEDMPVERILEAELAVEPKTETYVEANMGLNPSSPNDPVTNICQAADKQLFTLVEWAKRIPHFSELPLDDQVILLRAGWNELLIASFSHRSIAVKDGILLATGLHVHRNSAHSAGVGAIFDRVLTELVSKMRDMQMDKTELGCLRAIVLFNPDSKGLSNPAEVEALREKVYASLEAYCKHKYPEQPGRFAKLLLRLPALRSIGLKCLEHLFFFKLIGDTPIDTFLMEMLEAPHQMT
Chain of Thyroid hormone receptor beta (Homo sapiens) (P10828 whole entry, looked up): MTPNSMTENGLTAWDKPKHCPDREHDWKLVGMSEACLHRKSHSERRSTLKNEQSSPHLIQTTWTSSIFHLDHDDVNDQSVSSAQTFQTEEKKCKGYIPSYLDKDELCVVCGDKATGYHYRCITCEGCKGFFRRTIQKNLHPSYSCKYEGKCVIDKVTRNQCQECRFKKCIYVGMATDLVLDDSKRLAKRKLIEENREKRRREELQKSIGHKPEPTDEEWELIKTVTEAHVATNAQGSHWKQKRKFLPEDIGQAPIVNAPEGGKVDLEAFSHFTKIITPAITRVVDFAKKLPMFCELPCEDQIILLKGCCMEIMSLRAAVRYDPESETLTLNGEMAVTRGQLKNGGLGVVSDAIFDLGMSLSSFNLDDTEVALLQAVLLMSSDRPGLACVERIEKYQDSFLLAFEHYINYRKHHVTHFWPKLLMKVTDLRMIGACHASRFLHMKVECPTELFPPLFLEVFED
Chain of Nuclear receptor subfamily 1 group I member 2 (Rattus norvegicus) (Q9R1A7 whole entry, looked up): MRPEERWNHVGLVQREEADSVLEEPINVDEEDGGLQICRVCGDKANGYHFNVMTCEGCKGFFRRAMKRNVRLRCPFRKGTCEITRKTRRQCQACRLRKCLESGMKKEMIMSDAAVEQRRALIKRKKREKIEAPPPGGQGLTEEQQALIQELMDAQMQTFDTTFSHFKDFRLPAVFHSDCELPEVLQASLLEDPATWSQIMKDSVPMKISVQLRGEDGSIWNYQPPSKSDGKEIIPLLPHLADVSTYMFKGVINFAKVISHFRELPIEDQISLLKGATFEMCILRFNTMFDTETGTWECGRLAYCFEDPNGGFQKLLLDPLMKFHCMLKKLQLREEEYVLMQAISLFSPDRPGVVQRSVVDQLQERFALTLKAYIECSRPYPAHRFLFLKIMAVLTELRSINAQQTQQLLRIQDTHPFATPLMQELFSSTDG
Chain of Peroxisome proliferator-activated receptor alpha (Homo sapiens) (Q07869 whole entry, looked up, the tested form may be a part): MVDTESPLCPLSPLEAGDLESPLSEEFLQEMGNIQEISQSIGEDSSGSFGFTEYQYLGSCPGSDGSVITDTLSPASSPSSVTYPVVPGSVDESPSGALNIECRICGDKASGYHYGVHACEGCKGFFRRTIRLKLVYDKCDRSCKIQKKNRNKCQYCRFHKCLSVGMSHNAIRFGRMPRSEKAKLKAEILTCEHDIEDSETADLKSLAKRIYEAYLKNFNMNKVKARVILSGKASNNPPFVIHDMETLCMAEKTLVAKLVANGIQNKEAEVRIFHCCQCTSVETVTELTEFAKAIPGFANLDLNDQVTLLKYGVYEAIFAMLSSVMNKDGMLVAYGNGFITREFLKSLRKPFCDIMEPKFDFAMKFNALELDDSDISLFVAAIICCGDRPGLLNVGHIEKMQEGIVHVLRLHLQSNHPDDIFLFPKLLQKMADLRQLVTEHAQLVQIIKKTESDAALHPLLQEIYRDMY
Chain of Vitamin D3 receptor (Homo sapiens) (P11473 whole entry, looked up): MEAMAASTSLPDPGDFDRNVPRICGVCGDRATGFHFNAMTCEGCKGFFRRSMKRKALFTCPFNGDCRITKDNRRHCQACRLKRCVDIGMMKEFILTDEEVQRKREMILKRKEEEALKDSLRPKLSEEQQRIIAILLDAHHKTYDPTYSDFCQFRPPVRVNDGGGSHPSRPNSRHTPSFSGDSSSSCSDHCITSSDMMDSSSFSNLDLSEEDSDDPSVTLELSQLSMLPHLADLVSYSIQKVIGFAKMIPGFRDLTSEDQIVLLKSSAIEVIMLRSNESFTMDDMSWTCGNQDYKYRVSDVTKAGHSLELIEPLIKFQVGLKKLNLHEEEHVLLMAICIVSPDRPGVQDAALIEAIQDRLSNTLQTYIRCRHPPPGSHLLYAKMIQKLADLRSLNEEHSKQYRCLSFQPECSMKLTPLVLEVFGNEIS
Chain of Peroxisome proliferator-activated receptor gamma (Homo sapiens) (P37231 whole entry, looked up): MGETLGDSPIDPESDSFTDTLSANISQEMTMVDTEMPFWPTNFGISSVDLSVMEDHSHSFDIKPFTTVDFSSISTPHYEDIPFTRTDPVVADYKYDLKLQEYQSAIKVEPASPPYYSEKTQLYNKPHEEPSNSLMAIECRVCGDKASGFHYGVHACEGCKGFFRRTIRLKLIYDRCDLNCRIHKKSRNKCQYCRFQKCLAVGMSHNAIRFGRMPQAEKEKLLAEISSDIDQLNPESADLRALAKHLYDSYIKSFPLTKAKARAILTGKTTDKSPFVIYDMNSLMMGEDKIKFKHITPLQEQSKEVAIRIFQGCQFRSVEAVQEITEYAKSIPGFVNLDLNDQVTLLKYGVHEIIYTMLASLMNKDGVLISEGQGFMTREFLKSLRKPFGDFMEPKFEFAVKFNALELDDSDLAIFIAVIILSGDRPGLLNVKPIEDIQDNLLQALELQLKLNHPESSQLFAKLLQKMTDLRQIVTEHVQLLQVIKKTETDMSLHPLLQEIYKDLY

In the case of `CCCCCCCCCCO`, the molecule was called inactive in [1] and in test [4]. For the same molecule, the Potency result in [2], in test [3], in test [6], in [7] and in [15] was “inactive” in each case. In addition, the max response in [5] is -3.16% and -6.7%; in test [8], -1.67% and -3.39%; in test [12], -0.236% (inactive) and 5.87% (inactive); in test [13], -7.77% (inactive) and 2.22% (inactive); in test [14] it was -9.96% (inactive) and -5.95% (inactive). Besides, the activation in test [9] is 1.66% (inactive) and 2.49% (inactive); in test [10] it was -0.272% (inactive) and -0.916% (inactive); in [11], -1.2% (inactive) and 0.559% (inactive).
Consider `CCC(=O)OCCc1ccccc1`, for which the max response in test [16] is 20.5%; in test [5], -7.14%; in test [8], -6.4%; in test [17] it was 3.85% (inactive); in [12], -0.0633% (inactive); in test [13], 0.747% (inactive). The figures for the max response in test [14] and in [19] were -5.25% (inactive) and -2.51% (inactive), respectively. Moreover, the result in test [1] and in test [20] was inactive. The Potency entry in test [3], in [6], in test [7], in [18] and in test [15] was “inactive” throughout. The activation in test [9] is -3.48% (inactive); in test [10], 1.34% (inactive); in test [11], 2.12% (inactive).
Regarding `Cc1ccc(C(C)(C)C)c(O)c1`, the molecule was called inactive in test [1] and in [4]. Also, the Potency result in [2], in test [3], in test [6], in test [7], in test [18] and in test [15] was “inactive” throughout. Further, the max response in test [5] is -12.1%; in [8], -16%; in test [17] it was -3.16% (inactive); in [12], -0.656% (inactive); in test [13], 6.52% (inactive); in [14], -6.81% (inactive). In test [19], the max response was 1.73% (inactive). The values for the activation in test [9], in test [10] and in test [11] were -4.17% (inactive), 0.363% (inactive) and 1.48% (inactive), respectively.
Take `CCCCCCCCCCCCO`: the max response was 3.59% in test [16]; -12.2% in test [5]; -2.04% in [8]; 8.28% (inactive) in test [17]; -0.593% (inactive) in test [12]; -4.36% (inactive) in [13]. In addition, the max response in test [14] was -11.9% (inactive); in test [19], 1.35% (inactive). Further, the result in test [1], in test [4] and in test [20] was inactive. Also, the Potency entry in test [2], in [3], in [7], in test [18] and in test [15] was “inactive” in each case. For the same molecule, the activation in test [9] is -3.58% (inactive); in [11], 2.81% (inactive).
For the molecule `C[Si]1(C)N[Si](C)(C)N[Si](C)(C)N1`, the outcome in test [1] and in test [20] was inactive. Besides, the Potency entry in test [2], in test [6], in test [7], in test [18] and in test [15] was “inactive” each time. Besides, the max response in test [5] is -6.42%; in test [8], -13.1%; in test [17], -7.51% (inactive); in [12], -0.733% (inactive); in test [13], -8.08% (inactive); in test [14], -3.76% (inactive). Further, the max response in test [19] is 1.59% (inactive). The activation was -5.2% (inactive) in test [9] and -2.89% (inactive) in test [10].
On to `OCCC(F)(F)C(F)(F)C(F)(F)C(F)(F)C(F)(F)C(F)(F)C(F)(F)C(F)(F)F`, for which the max response is -9.21% in [16]; -23.4% in test [5]; -18.9% in test [8]; -9.11% (inactive) in test [17]; 0.874% (inactive) in [12]; -8.07% (inactive) in test [13]. The max response is -9.6% (inactive) in test [14] and -1.29% (inactive) in [19]. Besides, the Potency result in [3], in test [6], in test [7], in [18] and in test [15] was “inactive” in each case. Moreover, the molecule was called inactive in test [4]. Also, the activation in [9] is 2.93% (inactive); in test [10], 1.52% (inactive); in test [11], 0.162% (inactive).
